Data on 51 compounds can be found in PubChem BioAssay AID686979 (National Center for Advancing Translational Sciences (NCATS), 2013).

In all, about 420,000 compounds went through this assay and about 50,000 (12%) were called active. Roughly 26% stayed inconclusive and do not appear here. Shown is part of a subset that was picked to be rich in actives. Values without a mark were called inactive. The call rests on the fitted dose curve; in most records, active means well fitted inhibition curve with a large enough effect; inconclusive means small, poorly fitted or top-dose-only effect; inactive means flat fitted curve, though single readings scatter.
On the % scale 0 is the no-effect control and ±100 the full control effect; potency means the concentration at half of the fitted maximal effect.

This assay in a line: qHTS for Inhibitors of human tyrosyl-DNA phosphodiesterase 1 (TDP1): qHTS in cells in presence of CPT. Further: nearly all actives have a fitted effect of over 55% in size. The settings on record: chicken DT40 Tdp1-/-;hTDP1 cells + 20 nM CPT, ATP luminescence, 48 h; series mostly up to 46.2 µM; activity change, negative = growth inhibition: at the top concentration. The method, boiled down: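 Cell growth measured by CellTiter-Glo luminescence after a minimum 48 h, 37 C compound exposure with 20 nM CPT in Tdp1-knockout DT40 cells stably expressing hTDP1, seeded 400/well; qHTS titration format.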
In general terms: In qHTS, concentration-response curves come from the screen itself.
Turning to `CC(=O)Oc1cccc(C(=O)Nc2ccccc2NC(=O)c2cccc(OC(C)=O)c2)c1`, the “activity change, negative = growth inhibition” value was -13.8%. For `COc1cc(=O)[nH]c(=O)n1C(=O)Cc1ccccc1`, the Potency was 13 µM (active).

For `CCOc1ccc(Nc2oc(/C=C/c3ccc(F)cc3)nc2C#N)cc1`, the “activity change, negative = growth inhibition” value is -22.1%.

Regarding `Cc1cccc(OCCSc2nc3ccc(NC(=O)COc4ccccc4C)cc3s2)c1`, the “activity change, negative = growth inhibition” value is -21.3%. As for `O=C1c2cccc3cccc(c23)C(=O)N1c1cccc(O)c1`, the “activity change, negative = growth inhibition” value was -18.4%.

As for `O=C(c1ccccc1)c1ccc2nc(N3CCCCC3)c3nncn3c2c1`, the Potency was 23.1 µM (active).

Take `O=C1Nc2ccc([N+](=O)[O-])cc2C1=Nc1cccc(CO)c1`: the Potency is 16.4 µM (active). With `Nc1nnnn1/N=C/c1cccc(Br)c1`, the “activity change, negative = growth inhibition” value is -3.42%. On the same count and under the same terms, the result for `COC(C)C(C(=O)OCC1=CCN2CC[C@H](O)[C@@H]12)C(C)C` (stereo partly specified) reads -27.6% [at 9.04 µM]. In the case of `COc1ccc(N2CCN(C(=O)CN3C(=O)COc4ccccc43)CC2)cc1`, the “activity change, negative = growth inhibition” value is 0.58%. With `C=CCn1c(=O)n(C)c2c(=O)n(C)c(=O)n(C)c21`, the “activity change, negative = growth inhibition” value was 22.4%.

Take `CC(C)NC(=O)C1(C)CCCCCN1C(=O)c1ccc(-c2ccccc2)cc1` (stereo unspecified): the Potency was 18.4 µM (active). Turning to `O=C(CNC(=O)[C@@H]1Cc2ccccc2CN1)NC1CCCCC1`, the “activity change, negative = growth inhibition” value was -2.66%. Consider `CCc1ccccc1N1CN(Cc2ccco2)CNC1=S`, for which the “activity change, negative = growth inhibition” value is -8.58%. On the same count and under the same terms, the result for `CNc1nc(Nc2ccc(C)c(Cl)c2)nc(N)c1[N+](=O)[O-]` reads 0.15%; that for `COCCN1CCN(C(=O)c2sc3ncnc(NCC4CCCO4)c3c2C)CC1` (stereo unspecified), 6.09%; that for `CCOC(=O)C1CCN(S(=O)(=O)c2c(C)noc2C)CC1`, -0.368%. The same measure, in the same setting: the result for `O=C(CCNS(=O)(=O)c1ccccc1)NCCSc1ccc(Br)cc1` reads -23%. Consider `COc1cccc(Nc2ncc3ncc(=O)n(C4CC4)c3n2)c1`, for which the Potency was 14.6 µM (active).

As to `COc1ccc(CCNC(=O)CC2SC(=Nc3cc(C)cc(C)c3)NC2=O)cc1OC` (stereo unspecified), the “activity change, negative = growth inhibition” value is -27.2%. In the case of `Cc1cccc(N(C(=O)Cn2nnc(-c3ccc(C)o3)n2)C(C(=O)NC2CCCC2)c2ccncc2)c1` (stereo unspecified), the “activity change, negative = growth inhibition” value is -14.6%. Still for that read-out and setting: the result for `CCOC(=O)N1CCN(S(=O)(=O)c2ccc3c(c2)C(C)C(=O)N3)CC1` (stereo unspecified) reads 4.3%; that for `Cn1c(CNC(=O)c2ccco2)nnc1SCC(=O)N1CCN(c2ccccc2)CC1`, 4.55%; that for `Cn1cccc1/C=N/NC(=O)CNc1cccc2ccccc12`, 4.64%.

For `O=C(NC(CC(=O)N1CCN(c2ccccc2)CC1)c1ccccc1)c1ccccc1Cl` (stereo unspecified), the “activity change, negative = growth inhibition” value is 1.37%. As for `COc1cc(C=NNC(=O)c2cccnc2)ccc1OC(=O)c1ccccc1F`, the “activity change, negative = growth inhibition” value was 7.47%. Still for that read-out and setting: the result for `COC(=O)c1sc(N)c(C(=O)OC)c1COC(=O)CNS(=O)(=O)c1ccc(C)cc1` reads -21.8%. With `N=c1c2c(-c3ccccc3)c(-c3ccccc3)n(Cc3ccccc3)c2ncn1CCCO`, the Potency was 10.3 µM (active). Take `Cc1cc(C)cc(NS(=O)(=O)c2ccc(Oc3ncc(C(F)(F)F)cc3Cl)cc2)c1`: the Potency was 23.1 µM (active). For the compound `CCc1ccc2c(c1)C(c1ccc([N+](=O)[O-])cc1)=NNC(c1ccccc1)=N2`, the “activity change, negative = growth inhibition” value is -24.4%. As for `Cn1c2ccccc2c(=O)c2c(=O)n(Cc3ccco3)c(COc3ccccc3)nc21`, the Potency was 18.4 µM (active).

For the compound `COc1ccc(CCn2c(NCCCN3CCOCC3)nc3c2c(=O)[nH]c(=O)n3C)cc1`, the “activity change, negative = growth inhibition” value was -3.75%. `COc1ccc(CCn2c(=N)c(C(=O)NCc3ccco3)cc3c(=O)n4cccc(C)c4nc32)cc1`: the Potency is 20.6 µM (active). On the same count and under the same terms, the result for `CC1CC(NC(=O)/C(C#N)=C/c2ccc[nH]2)CC(C)(C)C1` (stereo unspecified) reads 0.0184 µM (active). In the case of `Cc1onc(-c2ccccc2)c1C(=O)N1CCOCC1`, the “activity change, negative = growth inhibition” value is 2.28%. Same read-out and setting: the result for `Cn1c(SCC(=O)N2CCCCC2)nc2c(c1=O)SCC2` reads -8.32%.

In the case of `CCOc1ccc(CC(=O)NCCc2csc3nc(-c4ccccc4F)nn23)cc1`, the “activity change, negative = growth inhibition” value is -27.1%. On to `CCOc1ccc(N(CC)S(=O)(=O)N2CCCC(C(=O)Nc3ccc(C(C)=O)cc3)C2)cc1` (stereo unspecified), for which the Potency is 20.6 µM (active). On to `Cc1ccc(NC(=O)Cn2cccc2C2=NC(c3ccccc3)CO2)c(C)c1` (stereo unspecified), for which the “activity change, negative = growth inhibition” value was -25.7%. Still for that read-out and setting: the result for `O=C1c2cccnc2C(=O)N1Cc1cccs1` reads 12.8%; that for `O=S(=O)(N1CCOCC1)N1CCN(c2ccccc2F)CC1`, -7.59%; that for `Cc1ccc(NC(=O)CN(C)C(=O)c2ccc(Cl)c(S(=O)(=O)NCc3ccco3)c2)cc1`, -11%.

Regarding `N#Cc1c(N)nc2c3c(sc(=N)c2c1N)NC(=O)CC3c1ccccc1Cl` (stereo unspecified), the “activity change, negative = growth inhibition” value was -88.9%. On to `CCC1(C2CCN(Cc3cccnc3)CC2)NC(=O)N(CC2COc3ccccc3O2)C1=O` (stereo unspecified), for which the “activity change, negative = growth inhibition” value was -5.78% [at 9.04 µM]. For `O=C(CCl)N(Cc1cccc([N+](=O)[O-])c1)c1cccc(Cl)c1`, the Potency is 2.31 µM (active). For `O=C1C2C3C=CC(C3)C2C(=O)N1c1ncc([N+](=O)[O-])s1` (stereo unspecified), the “activity change, negative = growth inhibition” value was 23.9%. Take `CCN(CCCNC(=O)CCn1c(=O)[nH]c2ccsc2c1=O)c1ccccc1`: the “activity change, negative = growth inhibition” value was 6.83%. In the case of `O=C(N/N=C/c1c[nH]c2ccccc12)c1cc2ccccc2o1`, the Potency was 14.6 µM (active). With `C/C(=N\NC(=O)CCn1nc(C)cc1C)C(C)(C)C`, the “activity change, negative = growth inhibition” value is 21.5%. As to `Cc1ccc(-c2noc(CCC(N)=O)n2)cc1`, the “activity change, negative = growth inhibition” value was -5.46%. Still for that read-out and setting: the result for `O=Cc1cn(Cc2ccccc2)nc1-c1cccnc1` reads -0.314%.
